Experimental data from PubChem BioAssay (NCI).
Several values for one entry are separate records, joined by “and”; a condition that tells them apart may be missing. Equal values may be shown once. This is part of a sample that, as a whole, favours compounds with a hit. Of some 79,000 tested, about 15% had one in any assay. A structure can be active in one record and inactive in another. Activity calls are given as the source filed them. Cut-off read from the data, not from the text of the source: active = growth inhibition above about 70%; inactive = the rest.

Key:
[1] = NCI Yeast Anticancer Drug Screen. Data for the rad50 strain (AID 155);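 note: 0% = growth of vehicle-only cultures of the same strain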; settings: S. cerevisiae rad50 strain growth inhibition, stronger effect = higher value
Outline: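 Readout: growth inhibition relative to vehicle-treated cultures. Compound exposure was carried out in a genetically defined yeast strain deficient in DNA damage repair.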

[2] = NCI Yeast Anticancer Drug Screen. Data for the mec2-1 strain (AID 157); settings: S. cerevisiae mec2-1 strain, stronger effect = higher value
Outline: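 Cells of the genetically defined mec2-1 yeast strain are incubated with test compound. Inhibition of growth is calculated against vehicle-treated controls.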

[3] = NCI Yeast Anticancer Drug Screen. Data for the sgs1 mgt1 strain (AID 161);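 note: 0% = growth of cultures given vehicle only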; settings: S. cerevisiae sgs1 mgt1 strain, stronger effect = higher value
Outline: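 Inhibition of yeast growth, normalised to vehicle-treated controls, is reported for a strain bearing genetic alterations in DNA damage repair.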

[4] = NCI Yeast Anticancer Drug Screen. Data for the cln2 rad14 strain (AID 165);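 note: 0% = growth equal to vehicle treated cultures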; settings: S. cerevisiae cln2 rad14 strain, stronger effect = higher value
Outline: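 The screen exposed genetically defined yeast (cln2 rad14) to test compounds and scored growth inhibition relative to vehicle-treated controls.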

[5] = NCI Yeast Anticancer Drug Screen. Data for the bub3 strain (AID 167); settings: S. cerevisiae bub3 mutant strain, stronger effect = higher value
Outline: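 Readout: yeast growth inhibition, expressed relative to vehicle-only wells. The test organism is a mutant strain from a panel with lesions in DNA repair or checkpoint genes.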

[6] = NCI Yeast Anticancer Drug Screen. Data for the mlh1 rad18 strain (AID 175); settings: S. cerevisiae mlh1 rad18 strain growth inhibition, stronger effect = higher value
Outline: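 Compound-treated yeast growth, normalised to vehicle controls. Strain bears defined DNA repair mutations.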

[7] = at 5.0 µM (retest, dose inferred, filed as 0.5)
[8] = at 50.0 µM (retest, dose inferred, filed as 5.0)

Measured: growth inhibition

CC(=O)[C@]1(O)Cc2c(O)c3c(c(O)c2[C@@H](OC2CC(N)C(O)C(C)O2)C1)C(=O)c1c(O)cccc1C3=O (some centres not stated)
inactive: [4]; [7] 57% and 66%
active: [1]; [7] 88% and 91% | [1]; [8] 97% and 96% | [1]; at 50.0 µM 91.1% and 86.5% | [2]; [7] 81% and 80% | [2]; [8] 98% and 97% | [2]; at 50.0 µM 92.5% and 89% | [3]; [7] 73% and 92% | [3]; [8] 96% and 98% | [3]; at 50.0 µM 92.4% and 88.3% | [4]; [8] 97% and 95% | [4]; at 50.0 µM 88.7% and 89.2% | [5]; [7] 77% and 86% | [5]; [8] 97% and 98% | [5]; at 50.0 µM 90.8% and 89% | [6]; [7] 90% and 87% | [6]; [8] 97% and 95% | [6]; at 50.0 µM 90.2% and 92%

CCCCCCCCCCCCCCCC[N+](C)(C)c1nc(Cl)nc(Cl)n1
active: [1]; [7] 99% | [1]; [8] 99% | [1]; at 50.0 µM 99.3% | [2]; [7] 100% | [2]; [8] 100% | [2]; at 50.0 µM 98.1% | [3]; [7] 100% | [3]; [8] 100% | [3]; at 50.0 µM 99.2% | [4]; [7] 98% | [4]; [8] 99% | [4]; at 50.0 µM 95.5% | [5]; [7] 99% | [5]; [8] 99% | [5]; at 50.0 µM 99.3% | [6]; [7] 99% | [6]; [8] 99% | [6]; at 50.0 µM 95.8%

CC(=O)Nc1ccc(S(=O)(=O)N(CCO)CCO)cc1
active: [2]; at 50.0 µM 98.5% | [5]; at 50.0 µM 80.7% | [6]; at 50.0 µM 91.2%
inactive: [1]; [7] -2% | [1]; [8] -4% | [1]; at 50.0 µM 15.2% | [2]; [7] -12% | [2]; [8] -5% | [3]; [7] -12% | [3]; [8] -4% | [3]; at 50.0 µM 40.5% | [4]; [7] 0% | [4]; [8] 1% | [4]; at 50.0 µM 57% | [5]; [7] -7% | [5]; [8] 1% | [6]; [7] -20% | [6]; [8] -9%

CCOCc1ccccc1C(O)(c1ccc(OC)cc1)c1ccc(OC)cc1
67% (inactive) and 94.2% (active): [4]; at 50.0 µM
33.4% (inactive) and 72.5% (active): [2]; at 50.0 µM
48.3% (inactive) and 78.8% (active): [1]; at 50.0 µM
inactive: [1]; [7] 5% and 1% | [1]; [8] 2% and 1% | [2]; [7] 2% and 6% | [2]; [8] 9% and 11% | [3]; [7] 6% and -2% | [3]; [8] 10% and 21% | [4]; [7] 3% and 5% | [4]; [8] 3% and 7% | [5]; [7] 3% and 14% | [5]; [8] 33% and 61% | [6]; [7] 3% and 5% | [6]; [8] -26% and 41%
60.5% (inactive) and 77.2% (active): [3]; at 50.0 µM
active: [5]; at 50.0 µM 76.5% and 95.8% | [6]; at 50.0 µM 74% and 82.8%

Cc1ccc(C(C)C)c2c1CN(CCN1COc3c(C(C)C)ccc(C)c3C1)CO2
inactive: [1]; [7] -3% | [1]; [8] 2% | [1]; at 50.0 µM -3.9% | [2]; [7] 0% | [2]; [8] 3% | [2]; at 50.0 µM 6.8% | [3]; [7] -3% | [3]; [8] -1% | [3]; at 50.0 µM -13.8% | [4]; [7] -4% | [4]; [8] 1% | [4]; at 50.0 µM -11.2% | [5]; [7] -1% | [5]; [8] -2% | [5]; at 50.0 µM -2.95% | [6]; [7] -1% | [6]; [8] 4% | [6]; at 50.0 µM -8.65%

Nc1cc2ccccc2c2c1ccc1ccccc12
24% (inactive) and 95% (active): [4]; [8]
4% (inactive) and 95% (active): [1]; [8]
active: [1]; at 50.0 µM 96.5% and 89.7% | [2]; at 50.0 µM 96.9% and 94.2% | [3]; at 50.0 µM 97.8% and 92.5% | [4]; at 50.0 µM 95.3% and 90.5% | [5]; at 50.0 µM 97.6% and 91.4% | [6]; at 50.0 µM 96.4% and 90.7%
inactive: [1]; [7] -159% and 6% | [2]; [7] -48% and 1% | [3]; [7] -66% and 14% | [3]; [8] -18% and 64% | [4]; [7] -56% and -2% | [5]; [7] -64% and -4% | [6]; [7] -125% and 3%
8% (inactive) and 97% (active): [2]; [8]
-2% (inactive) and 96% (active): [5]; [8]
-40% (inactive) and 96% (active): [6]; [8]

O=[N+]([O-])c1ccc(SSc2ccc([N+](=O)[O-])cc2)cc1
inactive: [4]; [7] 27% and 65%
active: [1]; [8] 98% | [2]; [7] 70% and 99% | [2]; [8] 99% | [3]; [7] 91% and 87% | [3]; [8] 99% and 98% | [4]; [8] 97% | [5]; [8] 99% | [6]; [7] 70% and 87% | [6]; [8] 98%
99% (active) and 68.8% (inactive): [3]; at 50.0 µM
98.2% (active) and 65.7% (inactive): [1]; at 50.0 µM
98.3% (active) and 69.6% (inactive): [6]; at 50.0 µM
98.5% (active) and 49.2% (inactive): [5]; at 50.0 µM
35% (inactive) and 88% (active): [1]; [7]
98.9% (active) and 38.1% (inactive): [2]; at 50.0 µM
93.7% (active) and -34.6% (inactive): [4]; at 50.0 µM
58% (inactive) and 98% (active): [5]; [7]

COC(=O)[C@@H](NS(=O)(=O)CC12CCC(CC1)C2(C)C)C(C)(C)C
active: [3]; [8] 70% | [6]; [8] 83%
inactive: [1]; [7] 2% | [1]; [8] 50% | [1]; at 50.0 µM 14.2% | [2]; [7] 1% | [2]; [8] 51% | [2]; at 50.0 µM 26.1% | [3]; [7] 16% | [3]; at 50.0 µM 25.7% | [4]; [7] 6% | [4]; [8] 48% | [4]; at 50.0 µM 21.4% | [5]; [7] 0% | [5]; [8] 54% | [5]; at 50.0 µM 10.9% | [6]; [7] 0% | [6]; at 50.0 µM 58.6%

CCCCCCCCCCCCCCCCBr
inactive: [1]; [7] -1% | [1]; [8] 0% | [2]; [7] -2% | [2]; [8] 0% | [3]; [7] -2% | [3]; [8] 8% | [4]; [7] 4% | [4]; [8] 1% | [5]; [7] -2% | [5]; [8] -3% | [6]; [7] 6% | [6]; [8] -5%
active: [1]; at 50.0 µM 99.5% | [2]; at 50.0 µM 99.7% | [3]; at 50.0 µM 99.3% | [4]; at 50.0 µM 98.8% | [5]; at 50.0 µM 99.5% | [6]; at 50.0 µM 99.2%
